# According to PubChem BioAssay (NCATS):
# Inconclusive results are not listed. A number with no mark means an inactive call. Activity calls are given as the source filed them. Calls follow the shape of the dose curve; as a rule, active = well fitted inhibition curve with a large enough effect; inconclusive = small, poorly fitted or top-dose-only effect; inactive = flat fitted curve, though single readings scatter.
# What was measured:
# [1] = system: CRL-7250; experiment: Cytotoxic Profiling of Annotated Libraries Using Quantitative High-Throughput Screening (AID 1296008); details: Five cell lines viability, CellTiter-Glo ATP luminescence, 48-72 h; max response: active compounds read low; also: nearly all actives have a fitted effect of over 60% in size
# Method in brief: (§1)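 Cytotoxicity was measured as CellTiter-Glo ATP luminescence, read after 10 min at room temperature. Compound treatment of the cells lasted 48 or 72 hr at 37 degrees Celsius in a qHTS format.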
# [2] = system: HEK293; experiment: as above; details: Five cell lines viability, CellTiter-Glo ATP luminescence, 48-72 h; max response: active compounds read low
# Method in brief: as §1
# % is scaled to controls: 0 for no effect and ±100 for the full control effect; potency is read from the fitted curve at half-maximal effect.
smiles,measurement,setting,value
COc1nc2sc(C(=O)NC3CC3)c(N)c2c(C)c1Cl,max response,[1],-8.27%
same,max response,[2],-8.8%
CC1(C)CC[C@]2(C(=O)O[C@@H]3O[C@H](CO)[C@@H](O)[C@H](O)[C@H]3O)CC[C@]3(C)C(=CCC4[C@@]5(C)C[C@@H](O)[C@H](O)C(C)(C)C5CC[C@]43C)C2[C@@H]1O (stereo not given in full),max response,[1],0.543%
same,max response,[2],0.957%
O=C(CC(c1ccccc1)c1ccccc1)N1CCN(C(c2ccccc2)c2ccccc2)CC1,max response,[1],-24.4%
same,Potency,[2],20600 nM (active)
COC(=O)C[C@H]1C(C)(C)[C@H](OC(=O)C(C)C)[C@@]2(O)C(=O)[C@]1(C)C1CC[C@]3(C)C(CC(=O)O[C@H]3c3ccoc3)[C@]13O[C@@H]32 (stereo not given in full),outcome,[1],inactive
same,max response,[2],-5.5%
COc1ccc(N2CCOCC2)c2sc(NC(=O)N3CCC(C)(O)CC3)nc12,max response,[1],0.434%
same,max response,[2],-6.66%
C=C1[C@@H]2CC[C@@H]3[C@@](CCC4C(C(=O)O)(C(=O)O)C[C@@H](O[C@@H]5O[C@H](CO)[C@@H](O)[C@H](O)[C@H]5OC(=O)CC(C)C)C[C@]43C)(C2)[C@H]1O (stereo not given in full),max response,[1],-6.97%
same,max response,[2],-0.701%
Cc1cccc(Oc2cnc(=O)[nH]c2)c1,outcome,[1],inactive
same,max response,[2],2.27%
CC(C)C(NC(=O)c1ccc2ccccc2n1)C(=O)NC(CC(=O)O)C(=O)COc1c(F)cccc1F (stereo not given),max response,[1],-6.89%
same,max response,[2],-1.52%
CCOC(=O)C(CCc1ccccc1)NC1CSC(c2cccs2)CN(CC(=O)O)C1=O (stereo not given),max response,[1],2.02%
same,max response,[2],-2.54%
CO[C@H]1/C=C/C=C/C=C/C[C@H](OC(=O)[C@@H](C)NC(=O)C2CCCCC2)[C@H](C)[C@@H](O)/C(C)=C/CCc2cc(O)cc(c2)NC(=O)C1,Potency,[1],306 nM (active)
same,Potency,[2],343 nM (active)
Cc1cc(C(=O)N2CCCCc3ccccc32)ccc1CNC(=O)N1CCC[C@H]1C(=O)N(C)C,max response,[1],-2.89%
same,max response,[2],-0.739%
O=C1NC(Cc2ccccc2)C(=O)N2CCCC12 (stereo not given),outcome,[1],inactive
same,max response,[2],-1.73%
CC(=O)N[C@@H](CCCCN)C(=O)N(C)[C@@H](CC(C)C)C(=O)N[C@H](C(=O)N(C)[C@@H](Cc1ccccc1)C(=O)N[C@H](Cc1ccccc1)C(N)=O)C(C)C,outcome,[1],inactive
same,max response,[2],-3.34%
Cc1[nH]nc(C(F)(F)F)c1Cc1sc2c(c1C(=O)N1C[C@](C)(O)CO1)c(=O)n(C)c(=O)n2C(C)C,max response,[1],-0.426%
same,Potency,[2],51.7 nM (active)
CCOC(=O)c1sc(NC(=O)[C@H](C(C)C)n2c(=O)[nH]c3ccccc3c2=O)nc1C,outcome,[1],inactive
same,max response,[2],-9.44%
COc1ccc(CC2C(=O)NC(C)C(=O)N(C)C3Cc4ccc(cc4)Oc4cc(ccc4OC4OC(CO)C(O)C(O)C4O)CC(C(=O)NC(C)C(=O)NC(C)C(=O)N2C)N(C)C3=O)cc1 (stereo not given),Potency,[1],87.3 nM (active)
same,Potency,[2],55.1 nM (active)
CC(C)C(=O)OC[C@H]1O[C@H](O[C@H]2O[C@H](CO)[C@@H](O)[C@H](O)[C@H]2O)[C@H](O)[C@@H](O)[C@@H]1O,max response,[1],-1.64%
same,max response,[2],3.34%
O=C1CC2(CCCC2)[C@H](O)C(=O)N1CCCCN1CCN(c2ncccn2)CC1,max response,[1],2.44%
same,max response,[2],-2.49%
C=CC1(C)CC(OC(=O)/C(C)=C\COC(C)=O)C(C(=C)C(=O)O)C(O)C1C(=C)CO (stereo not given),outcome,[1],inactive
same,max response,[2],-0.348%
CSc1ccc(C(=O)N[C@@H]2CCCC[C@@H]2NC(=O)CNC(=O)c2cc(C(F)(F)F)ccc2NC(=O)NC(C)C)cc1,max response,[1],-1.98%
same,max response,[2],-11.3%
C=CC(C)(C)C12C=C(OC)C(=O)N3C(C(C)C)C(=O)NC31N(OC)c1ccccc12 (stereo not given),max response,[1],1.83%
same,max response,[2],-5.71%
C/C=C/C=C/C(O)=C1\C(=O)[C@]2(C)C3C(C(=O)CC/C=C/C)=C(O)C4(C)C1[C@]1(C)O[C@@]4(O)[C@@]3(C)O[C@@]12O,max response,[1],-4.26%
same,max response,[2],-0.736%
C[C@@H]1O[C@@H](O[C@H]2[C@H](O)[C@@H](O[C@@H]3O[C@H](CO)[C@@H](O)[C@H](O[C@@H]4O[C@H](CO)[C@@H](O)[C@H](O)[C@H]4O)[C@H]3O)[C@H](O[C@H]3CC[C@@]4(C)C(=CC[C@@H]5C4CC[C@@]4(C)C5C[C@@H]5OC6(CC[C@@](C)(CO[C@@H]7O[C@H](CO)[C@@H](O)[C@H](O)[C@H]7O)O6)[C@@H](C)[C@@H]54)C3)O[C@@H]2CO)[C@H](O)[C@H](O)[C@H]1OC1OC(CO)C(O)C(O)C1O (stereo not given in full),max response,[1],-6.48%
same,max response,[2],-4.6%
CC(=O)OC1C[C@]2(C)C(O)CC(C)=C[C@H](OC(=O)c3ccc(O)cc3)C2[C@]1(O)C(C)C (stereo not given in full),max response,[1],1.7%
same,max response,[2],-3.03%
C/C(=C\CC[C@@H](C)[C@H]1CC(O)[C@@]2(C)C3CC[C@H]4C(C)(C)[C@@H](OC5OCC(O)C(O)C5OC5OC(CO)C(O)C(O)C5O)CC[C@@]45C[C@@]35CC(O)[C@]12C)C(=O)O (stereo not given in full),max response,[1],-2.5%
same,max response,[2],0.167%
